Screening data deposited in PubChem by National Center for Advancing Translational Sciences (NCATS).
TDP1 cell noCPT = qHTS for Inhibitors of human tyrosyl-DNA phosphodiesterase 1 (TDP1): qHTS in cells in absence of CPT; DT40 Tdp1-/- hTDP1 cells, no CPT, ATP luminescence, 48 h; actives 15% (n = 420,000); Potency, µM (titrated, usually from 46.2 µM), for inactives: at the top dose activity change, negative = growth inhibition, most hits filed as inhibitors; AID 686978, 2013; further: potency means the concentration at half of the fitted maximal effect; nearly all actives have a fitted effect of over 55% in size
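Chicken DT40 Tdp1-/- cells complemented with human TDP1, screened without camptothecin (DMSO vehicle only), 400 cells/well. Compounds pin-transferred, cells incubated at 37 °C for at least 48 hr. Growth read as ATP-dependent luminescence (CellTiter-Glo, 30 min at RT).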
DT40 TDP1 CPT = DT40-hTDP1 cell growth loss with CPT. chicken DT40 Tdp1-/-;hTDP1 cells + 20 nM CPT, ATP luminescence, 48 h. Potency, µM (doses to about 46.2 µM), for inactives: top-dose activity change, negative = growth inhibition, actives largely listed as inhibitors. actives 12% (n = 420,000); further: potency means the concentration at half of the fitted maximal effect; nearly all actives have a fitted effect of over 55% in size
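Cell growth measured by CellTiter-Glo luminescence after a minimum 48 h, 37 C compound exposure with 20 nM CPT in Tdp1-knockout DT40 cells stably expressing hTDP1, seeded 400/well; qHTS titration format.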
HT1080 IDH1KD tx = toxicity to HT-1080 IDH1 knockdown cells (counter line). HT-1080 IDH1 knockdown viability, ATP luminescence, 48 h. Potency, µM (top dose mostly 46.1 µM), without a hit: at the top dose activity, negative = toxicity, usual class: cytotoxic. actives 2% (n = 360,000);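 further: potency means the concentration at half of the fitted maximal effect; 0% = DMSO wells and -100% = cell-free medium wells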
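In this qHTS, HT-1080 cells depleted of IDH1 are exposed for 48 h at 37 °C to compound titrations. Toxicity is scored from CellTiter-Glo luminescence, with DMSO as full viability and medium alone as none.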
HT1080NT lethal = kills 2HG-producing HT-1080-NT fibrosarcoma cells; AID 686970; Potency, µM (titrated, usually from 46.1 µM), for the others: at the highest dose activity, negative = less viability, hits mostly cytotoxic; HT-1080-NT fibrosarcoma viability, CellTiter-Glo ATP luminescence, 48 h; actives 1.6% (n = 360,000);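 further: NT is the 2HG producing partner of a matched IDH1 knockdown line; potency means the concentration at half of the fitted maximal effect; 0% = DMSO-treated cells and -100% = media-only wells without cells; nearly all actives have a fitted effect of over 55% in size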
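Fibrosarcoma NT cells, 750 per well in 5% FBS RPMI, were exposed to compound for 48 hours. Viability: CellTiter-Glo luminescence.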
IL-1B inflam inh = inflammasome signaling inhibition, IL-1 beta readout. THP-1 LPS/ATP IL-1B secretion, AlphaLISA, 16 h; active compounds read low. activity change, % at 57.5 µM. actives 4.7% (n = 360,000); in the data active means activity change below about -50%; inconclusive means mostly about -30% to -49%
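THP-1 cells pretreated 1 hr with compounds (up to 57.5 uM final), then stimulated with LPS (250 ng/mL final) plus ATP (1.25 mM final); secreted IL-1B measured by AlphaLISA after 16 hr, decreased signal indicating inhibition.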
* = called active by the depositor; [ ] = another dose, or the depositor's remark. The list is not random: actives were taken first. Their share in the collection is about 19%. Unless noted, the call rests on the fitted dose curve; in most records, active means well fitted curve in the direction sought with a large enough effect; inconclusive means small, poorly fitted or top-dose-only effect, or another doubt; inactive means no such curve, though single readings can be large; an effect the other way counts as inactive or inconclusive. Unless noted, on the % scale 0 is the no-effect control and ±100 the full control effect.

For COc1cccc(-c2noc(C3CCCN(C(=O)Cc4ccccc4)C3)n2)c1 (stereo unspecified) the results were TDP1 cell noCPT 18µM*, DT40 TDP1 CPT 18µM*, HT1080 IDH1KD tx 0%, HT1080NT lethal 1% and IL-1B inflam inh -6.
`COc1ccc(N2CCOCC2)c(NC(=O)COc2cccc(C)c2C)c1` gave TDP1 cell noCPT inconclusive, DT40 TDP1 CPT inconclusive, HT1080 IDH1KD tx 0%, HT1080NT lethal -11% and IL-1B inflam inh -11.
Screening Cc1cc(C(=O)N/N=C/c2cccnc2)c(C)o1 returned TDP1 cell noCPT -16%, DT40 TDP1 CPT -7%, HT1080 IDH1KD tx 11%, HT1080NT lethal 13% and IL-1B inflam inh 7.
Cc1onc(-c2c(F)cccc2Cl)c1C(=O)N=C(N)N1CC(C)OC(C)C1 (stereo unspecified) was read as TDP1 cell noCPT inconclusive, DT40 TDP1 CPT -3%, HT1080 IDH1KD tx 0% and HT1080NT lethal 4%.
Screening NC(Cc1ccc(F)cc1)c1csc(Nc2ccc(C(F)(F)F)cn2)n1 (stereo unspecified) returned TDP1 cell noCPT 9.2µM*, DT40 TDP1 CPT 13µM*, HT1080 IDH1KD tx inconclusive, HT1080NT lethal inconclusive and IL-1B inflam inh -55*.
Screening Cc1ccc(-c2c[n+](CC(=O)N3c4ccccc4Sc4ccccc43)c3n2CCC3)cc1 returned TDP1 cell noCPT 5.2µM*, DT40 TDP1 CPT 5.2µM*, HT1080 IDH1KD tx inconclusive, HT1080NT lethal inconclusive and IL-1B inflam inh -58*.
Cn1cc(C(=O)c2ccc(F)cc2)cc1-c1nc2ccccc2n1C was read as TDP1 cell noCPT 16µM*, DT40 TDP1 CPT inconclusive, HT1080 IDH1KD tx 0%, HT1080NT lethal -10% and IL-1B inflam inh -29.
Screening O=C1CC(N2CCN(S(=O)(=O)c3ccccc3F)CC2)C(=O)N1c1ccc(F)cc1F (stereo unspecified) returned TDP1 cell noCPT -23%, DT40 TDP1 CPT -3%, HT1080 IDH1KD tx 10%, HT1080NT lethal 19% and IL-1B inflam inh -3.
For CCN1/C(=C2\OC(=S)N(C)C2=O)Sc2ccccc21 the results were TDP1 cell noCPT -17%, DT40 TDP1 CPT -9%, HT1080 IDH1KD tx 15%, HT1080NT lethal inconclusive and IL-1B inflam inh 8.
Screening CCc1ccc(NC(=O)CSc2nc3ccccc3c(=O)n2CCCC(=O)N2CCCC2)cc1 returned TDP1 cell noCPT inconclusive, DT40 TDP1 CPT 15µM*, HT1080 IDH1KD tx -19%, HT1080NT lethal -17% and IL-1B inflam inh 20.
Cc1cccc(N2CCN(C(=O)Cn3nc(C)n4cccc4c3=O)CC2C)c1 (stereo unspecified) was read as TDP1 cell noCPT -25%, DT40 TDP1 CPT inconclusive, HT1080 IDH1KD tx -1%, HT1080NT lethal -4% and IL-1B inflam inh 4.
For CCn1cc(CNC(=O)c2cc(-c3cc(OC)ccc3OC)nc3ccccc23)c(C)n1 the results were TDP1 cell noCPT 23µM*, DT40 TDP1 CPT inconclusive, HT1080 IDH1KD tx 4%, HT1080NT lethal 1% and IL-1B inflam inh 5.
For CN(CC(=O)Nc1ccc(N2CCOCC2)cc1)C(=O)CCc1cc(C(C)(C)C)c(O)c(C(C)(C)C)c1 the results were TDP1 cell noCPT 16µM*, DT40 TDP1 CPT inconclusive, HT1080 IDH1KD tx -19%, HT1080NT lethal -17% and IL-1B inflam inh -1.
CC(C)(C)C(=O)NC1CC2CCCC(C1)N2C(=O)Nc1ccc(Cl)cc1 (stereo unspecified) was read as TDP1 cell noCPT -18%, DT40 TDP1 CPT 2%, HT1080 IDH1KD tx 14%, HT1080NT lethal 10% and IL-1B inflam inh 2.
For O=C(C[n+]1ccc2ccccc2c1)c1ccc(O)c(O)c1 the results were TDP1 cell noCPT -24% and DT40 TDP1 CPT -4%.
For C=CCn1c(SCC(=O)Nc2ccc(C(=O)O)cc2)nc2scc(-c3ccccc3)c2c1=O the results were TDP1 cell noCPT -6%, DT40 TDP1 CPT 6%, HT1080 IDH1KD tx -12%, HT1080NT lethal 3% and IL-1B inflam inh -13.
Screening O=C(Nc1ccccc1Cl)c1cc(S(=O)(=O)N2CCC3(CC2)OCCO3)ccc1F returned TDP1 cell noCPT inconclusive, DT40 TDP1 CPT inconclusive, HT1080 IDH1KD tx -2%, HT1080NT lethal 2% and IL-1B inflam inh -13.
For Cc1ccc(S(=O)(=O)/C=C/c2ccccc2)cc1 the results were TDP1 cell noCPT -11%, DT40 TDP1 CPT 0%, HT1080 IDH1KD tx 12%, HT1080NT lethal -2% and IL-1B inflam inh -76*.
For CC(=O)c1ccc(NC(=O)c2cc(-c3ccc(C)s3)nc3ccccc23)cc1 the results were TDP1 cell noCPT -8% and DT40 TDP1 CPT -16%.
COCCn1c(-c2cccs2)csc1=Nc1cccnc1 was read as TDP1 cell noCPT inconclusive, DT40 TDP1 CPT inconclusive, HT1080 IDH1KD tx -17%, HT1080NT lethal -13% and IL-1B inflam inh -3.
For CS(=O)(=O)c1cccc(C(=O)Nc2ccc(-c3nc4ccccc4[nH]3)cc2)c1 the results were TDP1 cell noCPT 7.3µM*, DT40 TDP1 CPT 8.2µM*, HT1080 IDH1KD tx 12µM*, HT1080NT lethal 12µM* and IL-1B inflam inh -4.
For O=C(Nc1ccccc1)c1sc2cc(C(F)(F)F)cnc2c1-c1cccs1 the results were TDP1 cell noCPT 12µM*, DT40 TDP1 CPT 13µM*, HT1080 IDH1KD tx 15%, HT1080NT lethal 0% and IL-1B inflam inh 14.
`Cc1cccc(Cn2cc(C(=O)Nc3cc(F)ccc3F)ccc2=O)c1` gave TDP1 cell noCPT 16µM* and DT40 TDP1 CPT inconclusive.
For CC(C)(C)c1cc(OC(=O)c2ccccc2F)ccc1O the results were TDP1 cell noCPT inconclusive, DT40 TDP1 CPT inconclusive, HT1080 IDH1KD tx 21µM*, HT1080NT lethal 33µM* and IL-1B inflam inh -69*.
`CC(=O)c1ccc(NC(=O)CCc2c(C)nc3c(c2C)c(=O)n(C)c(=O)n3C)cc1` gave TDP1 cell noCPT inconclusive and DT40 TDP1 CPT -10%.
`C[n+]1c(/C=C/c2ccc3c(c2)OCO3)ccc2ccccc21` gave TDP1 cell noCPT 2%, DT40 TDP1 CPT 13%, HT1080 IDH1KD tx 7%, HT1080NT lethal 14% and IL-1B inflam inh -22.
For CC1CCN(S(=O)(=O)c2nnc(NC(=O)c3cccc(Cl)c3)s2)CC1 the results were TDP1 cell noCPT 21µM*, DT40 TDP1 CPT 13µM*, HT1080 IDH1KD tx 4%, HT1080NT lethal 2% and IL-1B inflam inh 23.
Oc1ccc(O)c(Cc2nc3ccccc3[nH]2)c1 was read as TDP1 cell noCPT 8.2µM*, DT40 TDP1 CPT inconclusive, HT1080 IDH1KD tx -6%, HT1080NT lethal -18% and IL-1B inflam inh -22.
